The values below come from the supplement of paper PMC6555819.

Holding throughout (assay): PBM binding z-score (relative to random genomic background probes); higher = stronger binding; sequences stand for … in GC…GCGATTGACAGCGTAGAATGAAGG
Experiment [1] has as its system RARb homodimer (NR concentration 270 nM). The gist of the method:
(§1)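 Regression normalization was applied to scanned fluorescence from custom Agilent 4×180K protein-binding microarrays. Before scanning, arrays were incubated 1 h with ligand-free nuclear receptor dimers, and binding was detected with antibodies against each partner (one per run). Binding z-scores use the random background probes as reference.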

Experiment [2] concerns RARg:RXRa (NR concentration 270 nM, RXRa partner concentration 90 nM). Summed up:
as §1

Experiment [3] has as its system RARg homodimer (NR concentration 270 nM). The gist of the method: as §1
Experiment [4] has as its system RXRa DBDmut IVT, anti-RXR (DBD mutation: RXRa K156A/R161A, NR concentration 90 nM). The gist of the method: as §1
Experiment [5] has as its system RXRa homodimer (NR concentration 180 nM). Summed up:
as §1

Experiment [6] concerns THRa:RXRa (NR concentration 90 nM, RXRa partner concentration 90 nM). Summed up:
as §1

In experiment [7] the test system is THRa homodimer (NR concentration 90 nM). The gist of the method:
as §1

The subject of experiment [8] is VDR homodimer (NR concentration 270 nM). The gist of the method: as §1

As to TCTAGTTGGTCAAAGGTAACACACTCGAAATGCG, the PBM binding z-score in experiment [1] came to 1.51; in experiment [2], 1.97; in experiment [3] it was 1.45; in experiment [4] it was 1.33; in experiment [5], 2.42; in experiment [6], 1.46. For the same sequence, the PBM binding z-score turned out to be 0.935 in experiment [7] and 0.995 in experiment [8].

As to ACTAGCAGGCCAAGTTTGGGTCACTCGAACAAAG, the PBM binding z-score is 2.15 in experiment [1]; 2.31 in experiment [2]; 1.59 in experiment [3]; -0.0795 in experiment [4]; 0.694 in experiment [5]; 2.42 in experiment [6]. Besides, the PBM binding z-score is 0.889 in experiment [7] and 0.0508 in experiment [8].

As to CCAGACAGGTGAAAGGTAACTCAATCTGGTACGC, the PBM binding z-score in experiment [1] amounted to 1.19; in experiment [2], 1.48; in experiment [3] it was 0.946; in experiment [4], 0.203; in experiment [5], 2.39; in experiment [6], 1.1. The PBM binding z-score is 0.0708 in experiment [7] and -0.0474 in experiment [8].

In the case of TCTAGTAGGCCAGAGGGTCACTCAAGAGGTACGG, the PBM binding z-score turned out to be 2.95 in experiment [1]; 2.83 in experiment [2]; 2.16 in experiment [3]; 0.571 in experiment [4]; 2.75 in experiment [5]; 1.74 in experiment [6]. Moreover, the results for the PBM binding z-score in experiment [7] and in experiment [8] were 0.0135 and 0.631, respectively.

Turning to ATATGTAGGTGACATCCGGGTCATTCAGGCTATG, the PBM binding z-score in experiment [1] amounted to 2.79; in experiment [2], 3.31; in experiment [3], 1.95; in experiment [4], 0.715; in experiment [5] it was 3.03; in experiment [6], 3.53. The results for the PBM binding z-score in experiment [7] and in experiment [8] were 2.11 and 2.66, respectively.

Turning to AGTCAAAGTTCAGGACTAGGTAACGTAAAGCACG, the PBM binding z-score came to 2.93 in experiment [1]; 4.32 in experiment [2]; 4.99 in experiment [3]; 2.87 in experiment [4]; 2.92 in experiment [5]; 2.51 in experiment [6]. The PBM binding z-score stood at 0.371 in experiment [7] and 1.94 in experiment [8].

As for ATCGAAAGGTCGTGAGGTGAGTATTCAGAAAGGC, the PBM binding z-score is 3.27 in experiment [1]; 4.51 in experiment [2]; 4.1 in experiment [3]; 1.91 in experiment [4]; 5.4 in experiment [5]; 3.48 in experiment [6]. The results for the PBM binding z-score in experiment [7] and in experiment [8] were 1.52 and 0.921, respectively.
